Data on seven compounds can be found in PubChem BioAssay (NCI).

The panel holds about 83,000 compounds, 20% with a hit somewhere; the sample as a whole holds those more often.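 Single-dose data. Exposure time 48 hours. Values below 10 considered active.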 Unmarked numbers belong to inactive results. Calls of active or inactive are those of the source.

What all share (assay): NCI-60 one-dose screen, 48 h (100 = growth as untreated, 0 = no growth, -100 = all killed)
Common to all, as to conditions: 10 µM unless noted

Test [1] concerns SK-MEL-2 melanoma.
Test [2] concerns EKVX NSCLC.
For test [3], the system named is SN12C renal.
The subject of test [4] is UO-31 renal.
The test system of test [5] is TK-10 renal.
Test [6] concerns ACHN renal.
Test [7] concerns CAKI-1 renal.
Test [8] concerns A498 renal.
Test [9] concerns CCRF-CEM leukemia.
For test [10], the system named is MOLT-4 leukemia.
In test [11] the test system is SR leukemia.
For test [12], the system named is RPMI-8226 leukemia.
For test [13], the system named is OVCAR-8 ovarian.
Test [14] concerns OVCAR-5 ovarian.
Test [15] relates to OVCAR-4 ovarian.
Test [16] deals with SK-OV-3 ovarian.
Test [17] concerns IGROV1 ovarian.
The subject of test [18] is OVCAR-3 ovarian.
Test [19] concerns HS 578T breast.
For test [20], the system named is NCI/ADR-RES ovarian.

Regarding `O=C(Nc1ccc(Oc2cccc(Cl)c2)c(Cl)c1)c1cccnc1`, the growth in test [1] is 44.1%; in test [2], 50.9%; in test [3] it was 43.4%; in [4] it was 44.1%; in [5], 59.8%; in test [6] it was 41.7%. Moreover, the growth in test [7] is 30.6%; in test [8] it was -3.1% (active); in [9] it was 17.5%; in [10], 37.4%; in test [11] it was 19.9%; in [12] it was 11.9%. For the same compound, the growth was 32.1% in test [13]; 71.2% in test [14]; 47.8% in test [15]; 34.3% in test [16]; 42.1% in test [17]; 2.66% (active) in test [18]. The growth is 31.1% in test [19] and 11.9% in [20].

For `Fc1cc2c(cc1Cl)N(c1ncnc3ccc(-c4ccc5n[nH]nc5c4)cc13)CC2`, the growth is 89% in [1]; 52.8% in test [2]; 64.9% in test [3]; 44.3% in [4]; 46% in test [5]; 50.1% in test [6]. Also, the growth in test [7] was 49.3%; in test [8] it was -2.78% (active); in test [9] it was 92.9%; in test [10], 90.5%; in [11] it was 66.8%; in test [12] it was 92%. Also, the growth was 85.6% in test [13]; 76.5% in test [14]; 81.3% in test [15]; 95.6% in [16]; 32.2% in [17]; 69% in [18]. In addition, the results for the growth in test [19] and in test [20] were 58.2% and 87.3%, respectively.

In the case of `Cc1ccccc1/C=C/C(=O)c1cccc(OCCCCOc2cccc(C(=O)/C=C/c3ccccc3C)c2)c1`, the growth in test [1] was 103%; in test [2] it was 94.6%; in [3] it was 90.7%; in test [4], 80.7%; in test [5] it was 101%; in [6] it was 101%. Further, the growth in [7] was 86%; in test [8] it was 86%; in test [9], 104%; in [10], 94.5%; in test [11], 74.4%; in test [12], -6.51% (active). Further, the growth in [13] was 97.6%; in test [14], 103%; in test [15], 87.1%; in test [16], 107%; in test [17], 96.6%; in test [18], 104%. The values for the growth in test [19] and in test [20] were 106% and 99.1%, respectively.

For the compound `COC(=O)Nc1nc2ccc(S(=O)c3ccccc3)cc2[nH]1` (stereo not given), the growth was 48.1% in [1]; 80% in test [2]; 82.2% in test [3]; 65% in test [4]; 92.9% in test [5]; 86.1% in [6]. For the same compound, the growth in test [7] was 63.2%; in test [8] it was 56.6%; in [9], 66.9%; in [10] it was 70.5%; in test [11], 23.4%; in test [12], 75.6%. Further, the growth in test [13] is 80.3%; in [14] it was 92.8%; in test [15], 84.4%; in test [16], 81.1%; in test [17], 67.8%; in [18] it was 57.9%. Besides, the growth in test [19] is 62%; in [20] it was 53.3%.

In the case of `C#Cc1c2c(c(OC)c3c1OCO3)[C@H]([C@H]1OC(=O)c3c1ccc(OC)c3OC)N(C)CC2`, the growth in test [1] was 67.7%; in test [2], 89.8%; in test [3], 100%; in [4], 87.2%; in test [5] it was 76.1%; in [6], 93.6%. In addition, the growth was 86.3% in test [7]; 72.6% in test [8]; 80.7% in test [9]; 77.3% in [10]; 9.19% (active) in [11]; 100% in test [12]. Further, the growth in test [13] is 95.2%; in [14] it was 101%; in test [15] it was 92.7%; in [16] it was 89.5%; in test [17], 82.5%; in test [18] it was 87.1%. Moreover, the growth is 99.1% in test [19] and 59.6% in test [20].

As to `COC(=O)/C=C1/SC(=Nc2cccc(OC)c2)N(CCc2c[nH]c3ccc(O)cc23)C1=O`, the growth in [1] is 57.6%; in [2], 66.9%; in test [3], 62.3%; in test [4], 55.7%; in test [5] it was 117%; in test [6], 71.8%. The growth is 82.2% in [7]; 64.9% in test [8]; 4.98% (active) in test [9]; -1.26% (active) in test [10]; 0.788% (active) in [11]; 16.2% in test [12]. The growth in test [13] was 41.6%; in test [14], 83.3%; in test [15], 49.4%; in test [16], 101%; in [17], 51.8%; in test [18], 40.3%. Moreover, the growth in [19] was 66.5%; in test [20], 58.8%.

Take `CS(=O)(=O)Nc1cc(-c2ccc3ncnc(Nc4ccc5c(cnn5Cc5cccc(F)c5)c4)c3c2)cnc1Cl`: the growth in test [1] was -42% (active); in test [2] it was 4.57% (active); in [3] it was 3.84% (active); in test [4] it was 15.7%; in [5], -15.9% (active); in test [6], 18.4%. Further, the growth was -27.9% (active) in test [7]; -48.7% (active) in test [8]; 12.7% in test [9]; -10% (active) in test [10]; 4.76% (active) in [11]; -24.4% (active) in test [12]. In addition, the growth is 28.1% in [13]; 7.19% (active) in [14]; 26.4% in test [15]; -17.7% (active) in test [16]; -51.2% (active) in test [17]; -5.45% (active) in [18]. Besides, the values for the growth in test [19] and in [20] were -14.8% (active) and 78.2%, respectively.
